Compound activity as filed in PubChem.
The list is not random: actives were taken first. Their share in the collection is about 4.5%.
GAA850 FXN act: frataxin GAA850 promoter activation; activation, % at 6 µM; 360,000 tested, 0.56% active; HEK293 lucGAA850 FXN promoter luciferase reporter, 24 h; percent of 10 µM SAHA response;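 active = activation above the average of all compounds screened plus 3 SD, cutoff fixed separately per campaign, cut at about 7.5% in these data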;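 also: 0% = DMSO wells and 100% = 10 µM SAHA wells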
hcDAF12 agonist: activators of H. contortus DAF-12 nuclear receptor; HEK293 hcDAF-12 lit1-tk-luc reporter, luminescence; 0% DMSO, 100% Δ7-dafachronic acid; 370,000 tested, 1.4% active; AID 652067; activation, % at 6.8 µM;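 active = activation above the mean of all tested compounds plus 3 SD, cut at about 5.5% in these data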;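 also: 100% = response to 3 µM Δ7-dafachronic acid high control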
hgDAF-12 ag: activates the H. glycines DAF-12 receptor ligand-binding domain. 370,000 tested, 1.8% active. activation, % at 6.8 µM. HEK293 GAL4-hgDAF12 UAS-luciferase reporter, agonist luminescence; normalized to butyrate control;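 active = activation above a cutoff set at the mean of all screened compounds plus 3 SD, cut at about 10% in these data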;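 also: 0% = DMSO wells and 100% = sodium butyrate wells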
DAX1 inh-1: inhibits human nuclear receptor DAX1; inhibition, % at 6.75 µM; HEK293 Gal4-DAX1 luciferase reporter, luminescence; 340,000 tested, 0.99% active; AID 504766;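 active = inhibition above the mean over all tested compounds plus 3 SD, cut at about 4.2% in these data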;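 also: 0% = DAX1-transfected cells with DMSO and 100% = empty-vector control cells with DMSO; inhibition shows as a rise in luminescence from relieved DAX1 repression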
Target sequence (P51843 207-470 limits assumed): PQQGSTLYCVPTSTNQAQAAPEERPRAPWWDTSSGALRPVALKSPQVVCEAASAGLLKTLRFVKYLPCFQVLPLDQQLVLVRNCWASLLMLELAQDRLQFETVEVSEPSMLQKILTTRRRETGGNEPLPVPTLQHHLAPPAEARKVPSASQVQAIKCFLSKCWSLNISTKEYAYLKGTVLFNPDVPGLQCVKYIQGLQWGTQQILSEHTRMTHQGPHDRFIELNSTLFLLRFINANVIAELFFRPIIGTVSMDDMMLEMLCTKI
DAX1 inh-2: inhibitors of DAX1 repression of SF-1 activated StAR promoter; 370,000 tested, 1.1% active; HEK293T StAR-luciferase reporter, SF-1/DAX-1 repression relief; inhibition, % at 6.8 µM; AID 652010;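 active = inhibition above the mean over all tested compounds plus 3 SD, cut at about 3.6% in these data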;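 also: 0% = DAX-1 cells with DMSO and 100% = cells lacking DAX-1 with DMSO; higher inhibition means more luminescence from relief of DAX-1 repression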
ssDAF-12 act: S. stercoralis DAF-12 activation, primary screen | HEK293 ssDAF-12/GRIP1 lit1-tk-luc reporter, luminescence; % of 3 µM dafachronic acid response | AID 652126 | 370,000 tested, 1% active | activation, % at 6.8 µM;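 active = activation above the mean over all tested compounds plus 3 SD, cut at about 0.9% in these data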;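 also: 0% = DMSO-only wells and 100% = 3 µM delta7-dafachronic acid wells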
Active calls of the source: *; x = not tested or not shown.

SMILES	GAA850 FXN act	hcDAF12 agonist	hgDAF-12 ag	DAX1 inh-1	DAX1 inh-2	ssDAF-12 act
OCc1c[nH]c2ccccc12	-1.6	6.0*	2.0	-0.7	-1.5	0.0
CCOc1cc(S(=O)(=O)n2cnc(C)c2)ccc1Cl	-1.9	-0.1	-2.0	4.5*	-0.5	-1.0
O=C(c1ccc([N+](=O)[O-])cc1)N1CCOCC1	-0.8	-0.8	-0.4	-0.1	-0.1	8.9*
CCN1CCN(Cc2ccc(NC(=O)c3cccc(-c4ccc5nc(NC(=O)C6CC6)sc5n4)c3)cc2C(F)(F)F)CC1	x	0.4	-0.2	x	-3.2	-1.9
Cc1ccc(C(C)C)c(OCCNCCc2ccccc2)c1	-6.0	-2.0	1.6	-1.1	-0.3	-0.8
COc1ccc(-c2nc3c4ccccc4ccn3c2Cc2ccccc2C(F)(F)F)cc1OC	x	2.8	4.0	x	-2.6	-0.3
Cc1nc2ccccc2c2oc(C(=O)NCCN3CCN(C)CC3)cc12	1.7	-0.4	12.4*	2.5	0.2	-1.5
COc1ccc(N=Cc2oc3ccc4ccccc4c3c2O)cc1	5.5	2.8	4.7	0.3	2.0	1.2*
CC(=O)C1=C(C)N(Cc2ccc(F)cc2)C(=S)NC1c1ccc(Cl)cc1 (stereo not drawn)	x	2.0	-4.3	x	0.1	-1.0
CN(CCCOC(=O)c1cc2ccccc2o1)C1CN(Cc2cn(Cc3ccc([N+](=O)[O-])cc3)nn2)S(=O)(=O)C1 (stereo not drawn)	x	-0.1	3.0	x	-0.4	-0.8
NS(=O)(=O)c1ccc(Nc2nc(-c3ccc(F)cc3)cs2)cc1	-0.7	-1.8	1.4	x	-1.1	-2.0
O=C(NCCSc1ccccc1)c1ccccc1Cl	4.4	1.4	14.7*	0.5	2.9	0.2
COc1cccc2sc3cc(C#CC4(O)CCCCC4)ccc3c(=O)c12	4.7	1.8	10.5*	0.9	2.5	0.7
CC(=O)Nc1ccc(NC(=O)C2C3CCC(C3)C2C(=O)O)cc1 (stereo not drawn)	0.7	1.9	1.8	0.7	0.0	-0.3
COc1ccc(C(=O)N/N=C(/C)c2cccc(NC(=O)c3ccccc3F)c2)cc1	2.2	3.3	5.9	0.6	1.1	-0.6
C/C(=N\NC(=O)COc1ccc([N+](=O)[O-])cc1)c1ccco1	1.9	-1.5	-1.1	1.4	-1.4	-1.1
Cc1cccc(-c2nsc(SCC(=O)N3CCCC3)n2)c1	1.8	1.9	12.8*	2.0	2.6	-0.2
CC1(C)CC(=O)C([N+](=O)[O-])=C(NCCCC(=O)O)C1	-0.6	0.9	-0.9	4.5*	-0.2	-1.1
Cc1ccc(N/N=C(\C#N)C(=N)N2CCOCC2)cc1	5.2	3.0	13.0*	5.2*	1.2	0.6
COC(=O)C1CN(Cc2cn(Cc3ccc(F)cc3)nn2)CCS(=O)(=O)N1Cc1ccccc1 (stereo not drawn)	x	-0.6	-2.0	x	-1.1	-2.3
COc1ccc(CNC(=O)O[C@H]2CC[C@@]34CCCN3C(=O)CCC[C@H]4[C@H]2C)cc1	x	-1.4	0.4	x	x	-1.7
Cc1cc(C)nc(Nc2n[nH]c(-c3ccccc3C)n2)n1	3.1	-0.2	6.2	4.6*	2.2	-1.0
Clc1ccc(OCCSc2ncccn2)cc1	4.8	1.4	9.6	2.9	1.6	-0.2
O=C(O)c1c(Cl)nc2ccccn12	0.7	-0.5	1.6	-1.6	-0.7	-1.3
COc1ccc(N=Cc2c[nH][nH]c2=O)cc1	-1.9	-0.4	-2.5	-0.2	0.5	-0.5
SMILES	GAA850 FXN act	hcDAF12 agonist	hgDAF-12 ag	DAX1 inh-1	DAX1 inh-2	ssDAF-12 act
CC(=O)Nc1ccc(NC(C)=C(C#N)C#N)cc1	1.5	0.6	-1.9	4.3*	-0.2	-1.0
CN(C)S(=O)(=O)c1cccc(NC(=O)c2c[nH]c3ccccc23)c1	-0.2	2.1	3.0	-0.7	-0.4	1.3*
CN(C(=O)[C@@H]1CC=C[C@@H]2CCN(C3CCCCC3)C(=O)[C@@H]21)c1ccccc1	x	-0.6	1.1	x	x	-1.1
Nc1n[nH]c2cc(=O)n(-c3cccc(C(F)(F)F)c3)nc12	0.1	2.0	-1.4	-1.8	0.1	-1.6
Cc1cc(C(=O)Nc2cccc(C(=O)O)c2)c(C)o1	1.9	-1.0	5.8	-0.2	0.6	-1.2
CN1C(=O)N(C)N(Cc2ccccc2)C(=O)N1Cc1ccccc1	x	-0.9	-1.9	x	1.0	-1.4
CCOc1ccccc1N1CCN(CC(=O)Nc2cc(C)on2)CC1	2.1	1.0	1.7	-0.2	-0.7	-0.8
Cc1ccc2c(c1)NC(=O)CC(c1ccccc1)=N2	0.7	-1.5	0.6	0.8	0.6	-1.3
CC1=C(C(=O)c2ccccc2)C(c2ccc(O)cc2)NC(=S)N1 (stereo not drawn)	-0.6	-0.3	-1.8	4.4*	0.4	-1.6
N#Cc1cccc(-c2ccccc2C(=O)NC2CCCCN(Cc3ccc(Cl)cc3)C2=O)c1 (stereo not drawn)	x	-2.9	0.2	x	-1.4	-2.1
O=C1c2oc3ccccc3c(=O)c2C(c2ccc(O)cc2)N1c1nccs1 (stereo not drawn)	1.8	0.5	-2.6	6.1*	-0.2	-1.2
COc1cc(CNCCCCO)ccc1OCc1ccccc1F	1.6	1.1	10.9*	-0.4	1.2	-0.6
CCC(C)n1c(=S)[nH]c2c(sc3ccc([N+](=O)[O-])cc32)c1=O (stereo not drawn)	0.4	-1.2	0.1	0.2	-0.5	3.4*
Cn1c(=O)c(Oc2ccc(Cl)cc2)c(O)c2ccccc21	-1.0	1.1	-0.1	-0.6	0.6	1.1*
CCc1ccc(OCC(=O)O/N=C(\N)c2ccccn2)cc1	4.1	3.1	11.4*	x	3.5	-0.7
CCn1cc(Br)c(C(=O)Nc2ccc(Cl)cc2Cl)n1	-0.6	1.4	1.3	0.2	0.2	1.0*
COc1ccc(S(=O)(=O)NCc2ccco2)cc1C(=O)N1CCCCC1	0.4	-2.0	1.5	5.0*	-0.3	-1.4
COc1ccc2ccccc2c1C=NNC(=O)c1cc(-c2ccc(C)c(C)c2)n[nH]1	x	-1.9	5.5	x	-3.3	-1.0
COc1ccc(F)cc1-c1cc(C(C)=O)c2n(c1=O)CCC2	x	-1.3	0.9	x	-0.1	-0.6
Cc1ccc(C)c(NC(=S)NC2CC3CCC(C2)N3Cc2ccco2)c1 (stereo not drawn)	-0.6	-0.3	1.5	0.6	0.2	1.6*
CC(C)Oc1ccc(N2CC(C(=O)Nc3ccc4c(c3)OCO4)CC2=O)cc1 (stereo not drawn)	0.1	1.3	-0.5	4.2	-0.5	1.4*
COc1ccc2[nH]c3c(c2c1)CCN[C@]31C(=O)N(C)c2ccc(Br)cc21	x	4.5	-1.7	x	-0.6	1.1*
COc1ccc(S(=O)(=O)NC(C)C)cc1C(=O)N1CCOCC1	1.1	-1.9	3.3	0.9	0.7	-2.0
C/C(=N\NC(=O)c1cccc(C)c1)c1cccc(NC(=O)c2ccco2)c1	-0.2	0.8	8.4	2.3	-0.1	-0.8
Cc1ccc(S(=O)(=O)NN/C(=N/S(=O)(=O)c2ccccc2)c2ccccc2)cc1	-2.5	-1.7	-0.4	0.5	0.0	-1.2
CC(=O)C1(C(=O)N2CCOCC2)CC(c2ccccc2C(F)(F)F)=NO1 (stereo not drawn)	x	-1.6	3.4	x	-0.3	-0.8
COC(=O)C/C(C)=N/Nc1ccc(S(=O)(=O)N2CCCC2)cc1[N+](=O)[O-]	1.9	-2.4	-3.6	4.5*	0.0	-1.1
